Screening results as filed in PubChem BioAssay.
A selection: hits, their analogues and other compounds. The true share with any hit is near 3.4%.
TWEAK-Fn14 inh = inhibitors of TWEAK-Fn14 signaling, primary screen, luciferase reporter cells, uHTS | TWEAK-stimulated Fn14 reporter cells, luciferase luminescence, 8 h | inhibition, % at 10 µM | 360,000 compounds, 2% hits | AID 1159606, 2016; in the data active means inhibition above about 50%
TROY NFkB inh = inhibitors of TROY-driven NF-kB signaling, primary screen, Q293 LMP1-TROYcd cells, NF-kB luciferase, uHTS | Q293 LMP1-TROYcd NF-kB luciferase reporter, 4 h | inhibition, % at 10 µM | 360,000 compounds, 0.98% hits | AID 1347056, 2019;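 active means compounds whose plate-normalised and pattern-corrected inhibition of the luciferase reporter signal at the single screening dose is 50% or more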
EBV LMP1 NFkB = EBV LMP1-driven NF-kappaB luciferase reporter inhibitors, primary screen, cell-based, luminescence, single point; LMP1-induced NF-kappaB luciferase reporter cells; inhibition, % at 12.5 µM; 350,000 compounds, 0.69% hits; AID 504558, 2011; in the data active means inhibition above about 41%;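 further: 0% = neutral control wells and 100% = reference inhibitor control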
HIF-2a inh = HIF-2a reporter inhibitors, primary screen, luminescence, 786-0 RCC cells. 786-0 RCC cells HIF-2a reporter, luciferase luminescence, overnight. inhibition, % at 18.8 µM. 360,000 compounds, 0.72% hits;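 active means inhibition of the luminescence signal of 40% or more relative to plate controls, in a single-dose primary screen at 18.75 µM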
Shn3 inh set2 = reduction of Shn3 3'UTR firefly luciferase signal, primary screen, Schnurri-3 inhibitor project, cell-based, Clone20 osteoblasts, set 2; Clone20 osteoblast Shn3 3'UTR firefly luciferase, 24 h; inhibition, % at 12.5 µM; 360,000 compounds, 0.52% hits;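 active means mean inhibition of at least 75% with every replicate also reaching 75%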;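 further: 0% = median of neutral control wells and 100% = pilot-screen positive control compound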
MITF TRPM1 inh = inhibitors of MITF-dependent TRPM1 promoter reporter, primary screen, cell-based, SK-MEL-5, single point, luciferase; inhibition, % at 12.5 µM; 330,000 compounds, 0.83% hits; SK-MEL-5 TRPM1 promoter luciferase, 24 h; AID 488899, 2010;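 active means mean inhibition across replicates of 60% or more, whatever share of single replicates reaches that level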
An asterisk follows results filed as active; . = no result shown.

SMILES	TWEAK-Fn14 inh	TROY NFkB inh	EBV LMP1 NFkB	HIF-2a inh	Shn3 inh set2	MITF TRPM1 inh
c1ccc2c(-c3cnc4cccnn34)cncc2c1	22	4	.	5	12	.
Cc1onc(-c2ccccc2)c1-c1nnc(CN2CCN(S(=O)(=O)c3ccccc3F)CC2)o1	5	5	-4	14	51	-1
O=C(Cn1ccccc1=S)c1ccc(Cl)c(Cl)c1	8	17	.	-29	-2	.
O=C(OCC12CC3CC(CC(C3)C1)C2)c1ccc(NCc2cc(O)ccc2O)cc1	103*	-6	4	81*	98*	36
Oc1cccc(-c2nc3c4c(ncn3n2)-c2ccccc2CC42CCCC2)c1	71*	41	15	26	41	20
O=C(NCc1ccccc1)C1C(=O)Nc2ccccc2C(=O)N1Cc1ccccc1 (stereo not drawn)	.	.	.	4	.	.
NC(=O)CC(NC(=O)Cc1cccc2ccccc12)c1ccc(NCc2ccc(F)cc2)c([N+](=O)[O-])c1 (stereo not drawn)	17	-15	52*	17	30	-9
O=C(/C=C/c1ccc(N2CCCCC2)c([N+](=O)[O-])c1)c1ccc(O)cc1	14	49	-26	-224	3	-15
O=C(NCCS(=O)(=O)N1CCN(c2ccccc2)CC1)C1CCCCC1	-10	-1	4	7	-1	.
CCOC(=O)N1CCN(C(=O)C2CCN(S(=O)(=O)c3ccc(Cl)cc3)CC2)CC1	-4	11	-2	11	17	-8
Cc1ccccc1/C=N/Nc1ccnc2cc(Cl)ccc12	-69	-5	-38	-53	82	68*
O=C(C#Cc1cccc([N+](=O)[O-])c1)c1ccccc1	66*	63*	46*	26	93*	82*
CN(C)CC1CCC/C(=C\c2ccc(OC(=O)/C=C/c3ccc(Cl)c(Cl)c3)cc2)C1=O (stereo not drawn)	-22	3	-1	8	7	2
O=C(NCCCCc1ccccc1)c1cccc(NC(=O)C2CCC2)c1	101*	-6	6	-18	7	-2
Cc1cccn2c(NC(=O)c3ccccc3F)c(-c3ccccc3)nc12	-9	2	-3	-15	0	2
O=C1C=C(c2cc3ccccc3s2)CCC1	-19	-37	51*	-220	-118	-98
CCCN(c1ccc(OCC)cc1)S(=O)(=O)c1ccc2c(c1)NC(=O)CO2	3	0	-40	6	9	-3
O=C(Nc1ccc2ncccc2c1)c1ccccc1	9	-12	0	9	12	12
C/C(=N\NC(=O)c1cc(C)nc2ccccc12)c1ccncc1	19	15	-1	12	6	-1
COC(=O)c1cc(=O)n(CCc2ccccc2F)c(=Nc2ccc(F)c(Cl)c2)s1	28	-20	-36	91*	80	.
Cc1ccc(Cc2cnc(NC(=O)c3ccco3)s2)cc1	58*	35	-10	-97	-45	-38
Cc1ccc(-c2cnc3c(c2)C(=O)N([C@H](C)CO)C[C@@H](C)[C@@H](CN(C)C(=O)Cc2ccccc2)O3)cc1	2	14	3	11	5	.
c1csc(-c2nc(CN3CCSCC3)cs2)c1	60*	15	30	-77	-22	4
O=C(/C=C/Nc1ccccc1O)c1ccco1	-16	-21	-5	-209	-64	-40
C/C=C(\C)C(=O)OC1[C@H](OC(C)=O)C2(CO)C(CC1(C)C)C1=CCC3C4(C)CCC(O[C@@H]5O[C@H](C(=O)O)[C@@H](O[C@@H]6O[C@H](CO)[C@@H](O)[C@H](O)[C@H]6O)[C@H](O)[C@H]5O[C@H]5O[C@H](CO)[C@@H](O)[C@H](O)[C@H]5O)[C@](C)(CO)C4CCC3(C)[C@]1(C)C[C@H]2O (stereo partly drawn)	15	87*	36	93*	58	98*
O=C(Nc1ccc(C(=O)N2CCOCC2)cc1)C1CC1	4	8	3	-6	4	12
CCOc1ccc(-c2ccc(SC)nn2)cc1	-15	75*	59*	27	68	62*
CCn1c(SCC(=O)N2CCCC2)nnc1-c1ccco1	5	0	5	3	-9	-1
